Laboratory results published in the supplement of paper PMC6555819.

What was measured:
Test in all cases: PBM binding z-score (relative to random genomic background probes); higher = stronger binding; sequences stand for … in GC…GCGATTGACAGCGTAGAATGAAGG
[1] = tested on: FXR:RXRa (NR concentration 270 nM, RXRa partner concentration 90 nM)
Procedure, shortened: (§1)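 Random background probes are the reference for binding z-scores. These scores derive from regression-normalized fluorescence on custom Agilent 4×180K protein-binding microarrays incubated 1 h with ligand-free nuclear receptor dimers. Binding was detected with antibodies against each partner (one per run).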

[2] = tested on: LXRa:RXRa (NR concentration 270 nM, RXRa partner concentration 90 nM)
Procedure, shortened: as §1

[3] = tested on: LXRa homodimer (NR concentration 270 nM)
Procedure, shortened: as §1

[4] = tested on: LXRb:RXRa (NR concentration 270 nM, RXRa partner concentration 90 nM)
Procedure, shortened: as §1

[5] = tested on: LXRb homodimer (NR concentration 270 nM)
Procedure, shortened: as §1

[6] = tested on: PPARg:RXRa (NR concentration 180 nM, RXRa partner concentration 90 nM)
Procedure, shortened: as §1

[7] = tested on: PPARg:RXRa 270nM:90nM, anti-RXR (NR concentration 270 nM, RXRa partner concentration 90 nM)
Procedure, shortened: as §1

[8] = tested on: PPARg:RXRa 30nM:10nM, anti-RXR (NR concentration 30 nM, RXRa partner concentration 10 nM)
Procedure, shortened: as §1

[9] = tested on: PPARg:RXRa 90nM:30nM, anti-RXR (NR concentration 90 nM, RXRa partner concentration 30 nM)
Procedure, shortened: as §1

[10] = tested on: PPARg:RXRa DBDmut IVT, anti-RXR (DBD mutation: RXRa K156A/R161A, NR concentration 270 nM, RXRa partner concentration 90 nM)
Procedure, shortened: as §1

[11] = tested on: PPARg:RXRa IVT, anti-PPARg (NR concentration 270 nM, RXRa partner concentration 90 nM)
Procedure, shortened: as §1

[12] = tested on: PPARg DBDmut:RXRa IVT, anti-PPARg (DBD mutation: PPARg1 K132A/R137A, NR concentration 270 nM, RXRa partner concentration 90 nM)
Procedure, shortened: as §1

[13] = tested on: PPARg DBDmut IVT, anti-PPARg (DBD mutation: PPARg1 K132A/R137A, NR concentration 270 nM)
Procedure, shortened: as §1

[14] = tested on: PPARg homodimer (NR concentration 180 nM)
Procedure, shortened: as §1

[15] = tested on: PXR:RXRa (NR concentration 270 nM, RXRa partner concentration 90 nM)
Procedure, shortened: as §1

[16] = tested on: PXR homodimer (NR concentration 270 nM)
Procedure, shortened: as §1

[17] = tested on: RARa:RXR (NR concentration 270 nM, RXRa partner concentration 90 nM)
Procedure, shortened: as §1

[18] = tested on: RARa homodimer (NR concentration 270 nM)
Procedure, shortened: as §1

[19] = tested on: RARb:RXRa (NR concentration 270 nM, RXRa partner concentration 90 nM)
Procedure, shortened: as §1

[20] = tested on: PPARa:RXRa (NR concentration 270 nM, RXRa partner concentration 90 nM)
Procedure, shortened: as §1

Sequence	PBM binding z-score [1]	PBM binding z-score [2]	PBM binding z-score [3]	PBM binding z-score [4]	PBM binding z-score [5]	PBM binding z-score [6]	PBM binding z-score [7]	PBM binding z-score [8]	PBM binding z-score [9]	PBM binding z-score [10]	PBM binding z-score [11]	PBM binding z-score [12]	PBM binding z-score [13]	PBM binding z-score [14]	PBM binding z-score [15]	PBM binding z-score [16]	PBM binding z-score [17]	PBM binding z-score [18]	PBM binding z-score [19]	PBM binding z-score [20]
CCTAGCAGACCAATCTGGGTCACTCAAGGCTTGA	0.219	0.374	-0.629	0.514	-1.09	1.8	2.09	0.195	1.21	4.01	4.87	0.573	-0.876	0.484	0.638	-0.509	1.57	-0.18	0.96	
TTTAGTTGGTCAAAGGTCACACACTCGAAATGCG	6.28	5.76	3.99	5.54	1.9		10.6	11.3	11.6	4.19	7	2.09	2.08	5.45	6.21	1.61	7.55	3.28	5.17	
CCGAGTAGGCTACGAGGGGGCATTCAGTGCGAAT	0.473	3.15	0.222	3.4		0.0175	1.1	-0.389	0.48	2.33	1.4			0.546	2.05	3.02	1.31	-0.663	0.81	1.72
CCGAGTAGGTTATGAGGGGGCATTCAGTGCGAAT	3.13	6.86	1.95	6.27		1.69	3.12	1.53	2.77	3.45	4.11			1.86	4.85	5.74	2.87	0.734	2.06	3.29
CTATGTATGTTAAGGGGGTCATTCAGTTTGAAAG	4.79	5	3.54	6.57		5.43	6.26	3.94	5.84	4.85	5.88			5.05	5.85	9.76	5.5	3.39	3.74	5.68
CCGAGTAGGTTACGATGGGGCATTCAGTGCGAAT	0.181	6.63	-0.148	3.71		0.775	1.01	-0.257	0.557	4.25	3.03			-0.0463	0.69	0.101	0.251	-0.659	1.03	1.42
TCGAGTAGGTTACGGGGGCATTCATGGATGAAGA	2.37	2.82	0.637	4.75		6.11	5.78	3.34	4.94	5.12	5.88			1.86	3.32	1.27	2.88	0.144	2.51	4.29
CTATGTAGGTTCAGGGGGTCATTCAGTTTGAAAG	5.43	5.56	4.57	6.31		5.72	6.22	3.18	5.1	3.32	4.65			3.3	6.29	10.6	6.89	2.03	3.59	5.86
CTATGTAGGTTAAGGGGGTCATTTAGTTTGAAAG	5.01	4.94	3.42	6.37		8.48	7.62	6.07	7.54	7.59	7.5			3.59	5.59	10.3	5.8	1.96	3.51	5.83
TCGAGTAGGTTACGGGCGCATTCAGGGATGAAGA	0.124	0.321	-0.293	-0.159		1.17	1.62	1.11	1.36	2.38	2.9			0.541	-0.126	-0.432	0.353	-0.39	0.68	1.4
TCGAGTAGGCTACGGGGGCATTCAGGGATGAAGA	1.68	1.1	-0.259	3.17		1.6	2.51	1.38	1.8	2.36	3.36			0.299	1.77	0.484	1.43	-0.44	0.961	2.56
CCGAGTAGTTTACGAGGGGGCATTCAGTGCGAAT	1.62	4.8	0.906	4.15		-0.276	1.08	0.469	1.59	1.32	0.828			0.86	3.29	4.22	2.06	0.00505	1.4	2.17
CTATGTAGGTTAAGGGGGTCATTAAGTTTGAAAG	4.76	4.56	2.21	5.86		8.78	7.7	5.93	8.13	7.49	7.73			3.7	5.89	12.5	5.37	1.68	3.58	6
CAATGTAGGTTAAGGGGGTCATTCAGTTTGAAAG	3.39	5.38	3.82	6.46		8.91	8.13	6.58	8.44	7.92	7.9			7.74	6.21	13.1	6.32	4.17	3.72	6.05
CTATGTAGGTTAAGGGGGTCGTTCAGTTTGAAAG	2.32	2.72	0.932	5.37		7.56	7.03	4.96	6.85	7.46	7.3			2.23	3.86	6.99	3.39	1.49	2.37	5.33
TCGAGTGGGTTACGGGGGCATTCAGGGATGAAGA	2.78	3.03	1.26	5.08		5.66	5.53	3.59	4.84	4.62	6.37			1.92	3.59	2.12	3.12	1.12	2.46	4.26
CTGTGTAGGTTAAGGGGGTCATTCAGTTTGAAAG	5.15	4.93	3.47	6.55		6.19	6.47	4.23	5.78	5.16	6.16			3.62	5.84	10.9	5.48	2.01	3.67	5.67

Sequence	PBM binding z-score [1]	PBM binding z-score [2]	PBM binding z-score [3]	PBM binding z-score [4]	PBM binding z-score [5]	PBM binding z-score [6]	PBM binding z-score [7]	PBM binding z-score [8]	PBM binding z-score [9]	PBM binding z-score [10]	PBM binding z-score [11]	PBM binding z-score [12]	PBM binding z-score [13]	PBM binding z-score [14]	PBM binding z-score [15]	PBM binding z-score [16]	PBM binding z-score [17]	PBM binding z-score [18]	PBM binding z-score [19]	PBM binding z-score [20]
TCGAGTAGGTTACGGGGGCATACAGGGATGAAGA	2.72	2.52	0.664	4.86		6.1	5.69	3.56	5.05	5.24	5.71			3.33	2.97	1.54	3.27	0.305	2.65	4.48
TCGAGTCGGTTACGGGGGCATTCAGGGATGAAGA	1.7	1.82	0.317	4		1.46	2.62	1.58	2.15	1.87	3.65			1.02	2.5	0.347	2.15	-0.175	1.71	2.75
CTATGTAGGTTAAGGGGGTCATTCATTTTGAAAG	4.9	4.91	3.28	6.23		8.6	7.7	6.27	7.77	7.22	7.67			2.86	5.45	5.06	5.94	1.58	3.38	5.9
CTATGTAGGTTTAGGGGGTCATTCAGTTTGAAAG	4.33	4.71	4.34	5.97		4.01	5.15	2.66	4.77	3.47	4.95			3.1	5.4	9.15	5.1	1.56	2.93	5.41
TCGAGTAGGTTACGGGGGCATGCAGGGATGAAGA	2.17	2.53	0.37	4.94		6.15	5.69	3.6	4.99	5.07	5.87			1.59	2.75	0.876	2.91	0.522	2.5	4.27
CTCTGTAGGTTAAGGGGGTCATTCAGTTTGAAAG	5.36	5.1	3.51	6.33		6.59	6.91	4.4	6.57	5.92	6.03			3.78	6.17	12	6.17	1.78	3.6	5.68
CTATGTAGGTTAAGGGGCTCATTCAGTTTGAAAG	0.164	0.226	-0.199	1.35		6.99	6.59	4.66	6.73	7.02	6.52			1.36	0.403	0.167	0.505	0.222	0.689	4.02
CCGAGTAGGTTACGAGGGTGCATTCAGTGCGAAT	0.536	5.55	-0.00974	2.43		1.46	1.92	0.234	1.13	4.66	3.87			0.357	4.47	4.3	0.897	-0.753	1.13	1.8
TCGAGTAGGTTACGTGGGCATTCAGGGATGAAGA	-0.0639	0.328	-0.386	0.112		0.953	1.36	1.14	1.11	3.11	2.65			-0.0563	-0.044	-0.265	0.41	-0.517	0.704	1.25
CTATGTAGGTTAAGGGGGTCATTCTGTTTGAAAG	4.82	4.99	2.88	6.33		8.35	7.68	6	7.63	6.99	7.55			3.03	5.44	3.94	5.46	1.35	3.47	5.95
CCGAGTAGGTTACGAGGGGGCAATCAGTGCGAAT	2.55	6.66	0.917	6.01		2.49	3.24	0.613	2.21	4.92	4.42			2.06	4.26	2.9	2.87	0.639	2.16	3.34
CTATGGAGGTTAAGGGGGTCATTCAGTTTGAAAG	6.34	5.63	4.04	6.44		6.41	6.6	3.97	5.74	4.65	6.42			4.29	6.58	12.7	6.29	2.33	4.01	6.28
CCGAGTAGGTTACGAGAGGGCATTCAGTGCGAAT	1.04	7.41	2.68	5.96		1.48	1.64	-0.24	0.958	4.61	3.37			2.29	5.07	6.97	2.08	-0.345	1.66	2.19
CTATGTAGATTAAGGGGGTCATTCAGTTTGAAAG	4.51	4.72	3.33	6.12		4.29	5.06	2.72	4.53	3.6	4.97			4.49	5.56	10.4	5.56	3.01	3.42	5.52
CTATGTAGGTTATGGGGGTCATTCAGTTTGAAAG	5.57	5.53	4.32	6.32		8.27	7.54	5.25	7.06	7.32	7.49			4.13	6.22	12.9	6.28	1.72	3.67	6.04
CCGAGTAGGTTACGAGGGGGTATTCAGTGCGAAT	1.23	5.34	0.455	4.28		1.8	3.05	1.22	1.9	4.05	4.17			1.24	2.91	0.693	1.99	0.377	1.51	2.87
